Calls of active or inactive are those of the source.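 The calls were made as follows: active = lower glucosylceramide lipid buildup in Gaucher patient macrophages after compound treatment; inactive = the rest.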
Experiment: Extended Characterization of Activators of N370S glucocerebrosidase as a Potential Chaperone Treatment of Gaucher Disease: Quantification of GlcCer accumulation in Gaucher macrophages
Conditions: Gaucher patient macrophages, GlcCer-BODIPY accumulation fluorescence
Description: Glucocerebrosidase (GCase) catalyzes the hydrolysis of beta-glucocerebroside (GC) to glucose and ceramide in lysosomes. Mutations in the glucocerebrosidase gene result in Gaucher disease, an autosomal recessive lysosomal storage disorder. Many of the mutations encountered in patients with Gaucher disease are missense alterations that may cause misfolding, decreased stability and/or mistrafficking of this lysosomal protein. […] These inhibitors include iminosugar analogs and other inhibitors that were discovered as part of previous work. However, the enhancement of enzyme activity by the chaperone action of an enzyme inhibitor must be balanced against the direct inhibition of the enzyme. […] In this extended characterization of our probe, we have further characterized the activity of probes in relevant models of Gaucher disease. This assay attempts to quantitate GC concentration in patient-derived macrophages following compound incubation. NIH Chemical Genomics Center [NCGC] NIH Molecular Libraries Probe Production Centers Network [MLPCN] […]
In order to quantify macrophage GlcCer accumulation, erythrocyte ghosts were labeled with N-[11- (dipyrrometheneboron difluoride) undecanoyl]-D-Glucosyl-beta1-1'-D-erythro-sphingosine (C11 TopFluor Glucosyl Ceramide) (Avanti Polar Lipid) for 30 min at 37 degrees C and fluorescence measured at 495/503 nm on a Victor 1420 multi-label counter (PerkinElmer).
In the case of C#Cc1ccc(NC(=O)c2cnn3c(C)cc(C)nc23)cc1, the outcome is reported as “active; decreased”.
